Screening data from PubChem BioAssay.
Many of the other results were omitted from the sample, so hits are more common in it than they were.
Dicer processing: inhibitors of human Dicer processing of pre-microRNA; AID 1347074; Q9UPY3; hit rate 6% among 47,000; z-score at 25 µM; cat-ELCCA pre-miR-21 Dicer processing, chemiluminescence; hits give high values; in the data active = z-score above about 3, passing the limit was not always enough;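 note: plate controls were vehicle for no effect and no enzyme for full effect; higher signal means more uncleaved substrate so more Dicer inhibition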
Target sequence (Q9UPY3 whole entry, looked up): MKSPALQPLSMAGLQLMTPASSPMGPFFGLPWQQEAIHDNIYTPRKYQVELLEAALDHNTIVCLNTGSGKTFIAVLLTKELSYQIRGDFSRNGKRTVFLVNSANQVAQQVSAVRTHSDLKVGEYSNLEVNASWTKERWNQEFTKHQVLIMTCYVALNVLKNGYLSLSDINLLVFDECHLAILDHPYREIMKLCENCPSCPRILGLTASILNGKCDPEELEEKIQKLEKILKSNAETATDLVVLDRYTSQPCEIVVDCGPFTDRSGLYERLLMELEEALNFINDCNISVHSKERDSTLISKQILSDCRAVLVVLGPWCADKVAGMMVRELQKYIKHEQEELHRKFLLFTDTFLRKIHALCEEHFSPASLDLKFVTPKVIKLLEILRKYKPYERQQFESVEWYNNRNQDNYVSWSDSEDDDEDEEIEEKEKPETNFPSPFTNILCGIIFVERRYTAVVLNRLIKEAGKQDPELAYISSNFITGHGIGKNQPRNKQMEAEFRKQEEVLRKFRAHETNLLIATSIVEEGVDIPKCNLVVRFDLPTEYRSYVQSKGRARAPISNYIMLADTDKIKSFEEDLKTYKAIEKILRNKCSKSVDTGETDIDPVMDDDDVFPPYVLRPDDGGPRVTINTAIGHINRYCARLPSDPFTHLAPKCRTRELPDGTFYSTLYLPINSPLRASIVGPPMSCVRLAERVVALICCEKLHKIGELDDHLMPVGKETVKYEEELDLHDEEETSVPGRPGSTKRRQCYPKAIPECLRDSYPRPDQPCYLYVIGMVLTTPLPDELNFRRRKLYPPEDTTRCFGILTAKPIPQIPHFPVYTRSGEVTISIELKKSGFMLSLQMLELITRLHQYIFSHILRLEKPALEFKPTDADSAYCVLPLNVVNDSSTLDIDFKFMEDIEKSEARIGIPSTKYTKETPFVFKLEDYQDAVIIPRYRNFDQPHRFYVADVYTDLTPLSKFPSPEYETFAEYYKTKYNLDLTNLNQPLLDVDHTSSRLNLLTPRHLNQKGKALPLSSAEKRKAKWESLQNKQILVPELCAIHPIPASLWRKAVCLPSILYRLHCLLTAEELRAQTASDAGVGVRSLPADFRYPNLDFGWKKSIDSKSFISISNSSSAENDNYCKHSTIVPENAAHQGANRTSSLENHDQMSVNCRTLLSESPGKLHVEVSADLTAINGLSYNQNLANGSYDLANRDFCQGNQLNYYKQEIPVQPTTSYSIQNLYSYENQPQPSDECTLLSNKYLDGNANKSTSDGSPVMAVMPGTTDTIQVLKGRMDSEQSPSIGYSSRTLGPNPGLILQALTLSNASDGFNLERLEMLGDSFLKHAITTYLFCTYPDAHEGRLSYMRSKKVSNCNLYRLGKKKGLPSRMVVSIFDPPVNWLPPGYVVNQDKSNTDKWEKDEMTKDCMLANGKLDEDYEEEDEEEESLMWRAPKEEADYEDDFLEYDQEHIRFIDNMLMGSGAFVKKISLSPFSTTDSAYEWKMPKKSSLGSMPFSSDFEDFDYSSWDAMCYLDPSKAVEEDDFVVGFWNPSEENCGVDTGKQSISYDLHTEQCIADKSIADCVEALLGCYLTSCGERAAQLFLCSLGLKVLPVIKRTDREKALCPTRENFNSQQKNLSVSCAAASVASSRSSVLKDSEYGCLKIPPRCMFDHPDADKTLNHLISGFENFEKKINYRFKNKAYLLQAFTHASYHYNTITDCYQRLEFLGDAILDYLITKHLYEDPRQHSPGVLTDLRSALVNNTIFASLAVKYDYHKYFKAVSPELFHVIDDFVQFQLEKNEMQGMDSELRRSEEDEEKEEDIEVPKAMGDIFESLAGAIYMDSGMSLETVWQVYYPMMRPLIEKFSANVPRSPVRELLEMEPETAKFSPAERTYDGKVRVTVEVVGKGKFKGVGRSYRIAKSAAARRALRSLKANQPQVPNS
* hit, by the source's call; ! = a repeat was not active.

SMILES | Dicer processing
O=C1CC(=O)N(c2cccc(F)c2)C(=O)N1 | 0.2
CC(C)Sc1nnc(OC(=O)N(C)C)n1-c1ccccc1 | -0.05
COCCOC(=O)C1=C(C)OC(N)=C(C#N)C12C(=O)Nc1ccccc12 (stereo unspecified) | 3.8*
CC(Cc1ccc(O)cc1)NCC(O)c1cc(O)cc(O)c1 (stereo unspecified) | 8.3
CN(C)c1ccc(-c2ccc(N(C)C)cc2)cc1 | 2.2
O=C1CC(c2cccnc2)Nc2ccc3ccccc3c21 (stereo unspecified) | 3.5*
Cc1ccc(CN2CCN(C(C)C)CC2)cc1 | 2.9
Nc1ccc(Cc2ccc(N)cc2)cc1 | 7.6*
Clc1ccc(CN2CCN(Cc3ccccc3Cl)CC2)cc1 | 1.3
Cc1ccc(S(=O)(=O)N[C@@H](CCCCN)C(=O)CCl)cc1 | -0.21
Cc1cc(C)c(NC2=NCCS2)c(C)c1 | -0.62
O=c1c2ccccc2nc(/C=C/c2ccc([N+](=O)[O-])o2)n1-c1ccc(O)cc1 | 0.79
CC1(C)CCC(C)(C)c2cc(-c3csc(CC#N)n3)ccc21 | 0.14
COc1ccc(Br)c(NC2=NCCS2)c1 | -0.17
CCc1ccccc1-n1c(=S)[nH]c2ccccc2c1=O | -0.47
Cc1cc(C(C)(C)c2ccc(O)c(C)c2)ccc1O | 1.3
Cc1cc(=O)oc2cc(OC(=O)N(C)C)c(Cl)cc12 | 3.6*
O=C(CCCN1CCC(n2c(=O)[nH]c3ccccc32)CC1)c1ccc(F)cc1 | 0.85
COc1cccc(CN2CCN(Cc3cc(Br)ccc3O)CC2)c1 | 3.4*
Fc1ccc(CNC2CN3CCC2CC3)cc1 (stereo unspecified) | 3.1*
CCOC(=O)C1(O)c2ccccc2-c2ccccc21 | -0.77
CC1(C)C(C(=O)N2CCN(c3ccc(Cl)cc3)CC2)C1(C)C | 1.1
O=C(O)c1cn(Cc2ccc(Cl)cc2)c2ccccc12 | 0.07
CSc1nc(OC(=O)N(C)C)cc(-c2ccccc2)n1 | 3.7*
O=c1ccc2cc(O[C@@H]3O[C@H](CO)[C@@H](O)[C@H](O)[C@H]3O)c(O)cc2o1 | 0.83
SMILES | Dicer processing
Cc1ccccc1NC(=O)c1cc(-c2ccccc2)n(CCCN2CCOCC2)c1C | -0.05
O=c1oc2ccccc2c2c1C(c1cccc([N+](=O)[O-])c1)c1c(c3ccccc3oc1=O)O2 | -0.29
Fc1cccc(Cl)c1CN1CCN(Cc2c(F)cccc2Cl)CC1 | -3.9
C=CCCN1C(=O)CN=C(c2ccccc2)c2ccccc21 | -0.62
NC(=O)OCCCc1ccccc1 | -0.3
COc1ccc(C(=O)N2CCCC2=O)cc1 | -0.96
Fc1cccc(CN2CCN(Cc3ccccc3Cl)CC2)c1 | 6.4*
C=C(C)Cc1c(C)nc(SCC(=O)c2ccc(Cl)cc2)nc1OC(=O)N(C)C | 1.7
CCOC(=O)C1=C(N)Oc2c(c(=O)oc3ccccc23)C1c1ccc(OC)cc1 (stereo unspecified) | 3*
CCCc1c(C)nc(SCC(=O)C(C)(C)C)nc1OC(=O)N(C)C | 0.65
CCc1nc2ccccc2c(=O)n1-c1ccc2ccccc2c1 | 2.9
O=c1c2ccccc2nc(/C=C/c2ccccc2F)n1-c1ccccc1 | 6*
CN(C)C(=O)O/N=C(\N)c1ccc(C2SCCS2)cc1 | -2.5
COC(=O)C1=CO[C@@H](C)[C@@H]2CN3CCc4c([nH]c5cc(OC)ccc45)[C@@H]3C[C@H]12 | -1
CCC1C(C#N)=C(N)Oc2c1c(=O)oc1ccccc21 (stereo unspecified) | -0.66
Clc1ccc(COC(Cn2ccnc2)c2ccc(Cl)cc2Cl)cc1 (stereo unspecified) | -0.61
O=c1c2ccccc2nc(/C=C/c2ccc(O)cc2)n1-c1ccc(O)cc1 | 1.7
O=C(CNC1CCCCC1)c1ccc(O)c(O)c1 | 10*
CC[C@@H]1C(=O)OC[C@@H]1Cc1cncn1C | -0.99
NCc1cc(=O)[nH]o1 | -0.88
COc1ccc(OC)c(C(O)C(C)N)c1 (stereo unspecified) | 0.13
O=c1c2ccccc2[nH]c(=S)n1-c1ccc(F)cc1 | -0.6
C=C1CC[C@@]2(O)[C@H]3Cc4ccc(O)c5c4[C@@]2(CCN3CC2CC2)[C@H]1O5 | -0.46
C=CCc1c(CCC)nc(SCc2ccc(F)cc2)nc1OC(=O)N(C)C | -1.6
CSc1ccc(CN2CCN(Cc3ccccc3Cl)CC2)cc1 | 0.04
SMILES | Dicer processing
COc1cccc(CNC2CN3CCC2CC3)c1OC (stereo unspecified) | -1.2
C=C1C[C@@H]2[C@H](CC[C@]3(C)C(=O)CC[C@@H]23)[C@@]2(C)C=CC(=O)C=C12 | -0.04
C[N+](C)(C)CC(=O)O | 0.47
N#CC1=C(N)Oc2c(c(=O)oc3ccccc23)C1c1cccnc1 (stereo unspecified) | -1.2
O=C(O)Cc1c(Cl)sc2ccc(Cl)cc12 | -0.64
FC(F)(F)c1nnc(N2CCNCC2)s1 | -0.25
CC(N)[C@H](O)c1ccc(O)c(O)c1 (stereo partly specified) | 4.1*
CSc1ccc(CN2CCN(Cc3ccc(Cl)cc3)CC2)cc1 | 0.08
CN(C)c1ccc(/C=C/c2nc3ccccc3c(=O)n2-c2ccccc2)cc1 | 1.8
C[C@]12COC(=O)C[C@@H]1CC[C@@H]1[C@@H]2CC[C@@]2(C)[C@H]1CC[C@]2(C)O | 1.5
COc1ccccc1CN1CCN(Cc2cc(Br)ccc2O)CC1 | 8*
Cc1ccc(S(=O)(=O)N2CN3CCN(C3)C2)cc1 | -0.35
Cc1cccc(CNCCc2c[nH]c3ccccc23)c1 | 0.46
CSc1ccc(CN2CCN(Cc3ccc(F)cc3)CC2)cc1 | 2.4
Cc1ccc(CNCCc2ccc3c(c2)OCO3)cc1 | -1.6
CCOc1ccccc1Oc1coc2cc(OC(=O)N(C)C)ccc2c1=O | 3.4*
COc1ccc(Oc2c(C)oc3cc(OC(=O)N(C)C)ccc3c2=O)cc1 | 0.84
O=C(NC1CN2CCC1CC2)c1cccc(Cl)c1 (stereo unspecified) | -0.41
O=C(O)CC[N+](=O)[O-] | -0.75
Clc1ccccc1CN1CCN(Cc2ccc3c(c2)OCO3)CC1 | 3.9*
Oc1cc(Cl)ccc1Oc1ccc(Cl)cc1Cl | -0.59
Cc1nc2ccccc2c(=O)n1-c1ccc(Br)cc1 | -0.44
O=C(O)CCCN1CC=C(c2ccccc2)CC1 | -0.12
Clc1ccc(CN2CCN(Cc3ccc4c(c3)OCO4)CC2)cc1 | -1.7
